These results are taken from the OligoGym collection.
Note: reference of the scale not given here.

The first assay deals with METTL21D. In words: pooled miR-30 sensor sort-seq; sequence = guide strand. The settings on record: shRNA.
For the sequence TTGCAATTCCTCAAGATCGGTG, the sensor-assay potency score (higher = more potent) was -0.436.
On the same count and under the same terms, the value for TATACTGCTGTAGTCGTAGCAC was 0.182; that for TTTGTCTTCTTAGCAACTCATT was -1.33; that for TGAACTAAGTAACCTAAGCTGG was -0.584.
Regarding TTAAACTCTGAAGACAAACTAA, the sensor-assay potency score (higher = more potent) was -0.429.
TAGCACTGTACCATCCCGCTTC gave a sensor-assay potency score (higher = more potent) of 0.175.
The same measure, in the same setting: the value for TTTAAGAAGAACTTGATGCTGA was 0.983; that for TTCGTTGTTCATAACAACATAT was -1.05.

The next assay has as its target MET. The assay is described as above. The settings on record: shRNA.
Turning to TTAAACACTTCCTTCTTTGTGG, the sensor-assay potency score (higher = more potent) worked out at 0.061.
On the same count and under the same terms, next, TATTCTTGTGTGAAAAGTCTGA: 0.132; TTCATTGAAATGCACAATCAGG: -0.957.
Take TATATTAAACACTTCCTTCTTT: the sensor-assay potency score (higher = more potent) was 0.147.
Still for that read-out and setting: the value for TTGATATTGAGACAACACCAGC was -1.2.
For the sequence TAGAATGACATTCTGGATGGGT, the sensor-assay potency score (higher = more potent) was 0.522.
Still for that read-out and setting: next, TTTCTTGCCATCATTGTCCAAC: -0.767; TTGCTTTGTGCGAACACCCCGA: 0.0698; TGATCGAGAAACCACAACCTGC: -1.33.
TTCTGTGAGAATACACTCCAGA registered a sensor-assay potency score (higher = more potent) of -0.115.
Same read-out and setting: the value for TTGAGTTTGCAGACTTTCCAAA was -0.558.
Still for that read-out and setting: next, TATGTCAGCAGTATGATTGTGG: 0.148.

A further assay has as its target MEX3D. The assay is described as above. The settings on record: shRNA.
Take TTGCCGGAGCCGCTGTAGGGGC: the sensor-assay potency score (higher = more potent) was -1.61.
Turning to TAGGTGTTTGTCTTGGCCCGCA, the sensor-assay potency score (higher = more potent) worked out at 0.155.
The same measure, in the same setting: the value for TTGACCGTGGAGCAGCCGCTGA was -1.71; that for TTGGCGTGGAAGTCGCTGTCGG was -0.234.
Still for that read-out and setting: next, TGATGTAGGTGTTTGTCTTGGC: 0.554.
Still for that read-out and setting: next, TTGATCTTGCAGCCCTGGCGAC: -1.24.
In turn, AGGAAGTCGAAGTCGAAGCCGA registered a sensor-assay potency score (higher = more potent) of -1.39.
TTGACGCTTTTCTTGCGGCTGC showed a sensor-assay potency score (higher = more potent) of -0.68.
Consider TTGATGTAGGTGTTTGTCTTGG, for which the sensor-assay potency score (higher = more potent) was -0.318.
On to TGGTCGGCCAGCAGCGTCGGGG, for which the sensor-assay potency score (higher = more potent) was -1.69.
AAGTCGAAGCCGAAGTCGCAGT had a sensor-assay potency score (higher = more potent) of -0.692.
In turn, TAGGTGTGCGTCCGCTGCTGGA had a sensor-assay potency score (higher = more potent) of -1.39.

For a further assay, the target named is MFNG. Described as above. The settings on record: shRNA.
Sequence ATAGTTGTCATCGTCCACATGG displayed a sensor-assay potency score (higher = more potent) of -0.521.
On the same count and under the same terms, the value for AACTGTACCAGCCTCGTGCGGT was -0.733.
Same read-out and setting: next, AATGAAGACATCGTGTAGCTGT: 0.421; TCGAACTCAGCAGCCATCTTGC: -1.05.
Still for that read-out and setting: next, TCACATAGTTGTCATCGTCCAC: -0.585; TCGGTGAAGACAAATGTCTGTT: -0.485; TAGTTGTCATCGTCCACATGGC: -0.357.
TTGTCATCGTCCACATGGCAGA displayed a sensor-assay potency score (higher = more potent) of -1.57.
